The entries come from a sample that favours the strongest signals as a whole.
How the values were obtained:
Assay in all cases: glycan array binding signal (z-score within array); higher = stronger binding
Conditions in all cases: glycan notation: IUPAC condensed, linker removed
Fuc(a1-2)Gal = target: Fuc(a1-2)Gal
In short: (§1)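 Arrays were curated from the Consortium for Functional Glycomics database, 3228 in total, and kept only where the protein sequence was available. Binding is expressed as a within-array Z-score. This score was averaged across arrays of the same protein sequence at different concentrations or buffers and across linkers, and negative values can be read as non-binding.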

[1] = target: Fuc(a1-2)Gal(b1-3)GlcNAc(b1-2)Man(a1-3)[Fuc(a1-2)Gal(b1-3)GlcNAc(b1-2)Man(a1-6)]Man(b1-4)GlcNAc(b1-4)[Fuc(a1-6)]GlcNAc
In short: as §1

[2] = target: Fuc(a1-2)Gal(b1-3)[Fuc(a1-4)]GlcNAc
In short: as §1

Fuc(a1-2)Gal(b1-4)Glc = target: Fuc(a1-2)Gal(b1-4)Glc
In short: as §1

[3] = target: Fuc(a1-2)Gal(b1-4)[Fuc(a1-3)]GlcNAc(b1-2)[Fuc(a1-2)Gal(b1-4)[Fuc(a1-3)]GlcNAc(b1-4)]Man(a1-3)[Fuc(a1-2)Gal(b1-4)[Fuc(a1-3)]GlcNAc(b1-2)Man(a1-6)]Man(b1-4)GlcNAc(b1-4)GlcNAc
In short: as §1

[4] = target: Fuc(a1-2)[Gal(a1-4)]Gal(b1-4)GlcNAc
In short: as §1

[5] = target: Fuc(a1-3)[Gal(b1-4)]GlcNAc(b1-2)Man(a1-3)[Fuc(a1-3)[Gal(b1-4)]GlcNAc(b1-2)Man(a1-6)]Man(b1-4)GlcNAc(b1-4)[Fuc(a1-6)]GlcNAc
In short: as §1

[6] = target: Fuc(a1-3)[Gal(b1-4)]GlcNAc6S
In short: as §1

[7] = target: Fuc(a1-3)[GalNAc(b1-4)]GlcNAc
In short: as §1

[8] = target: Gal(a1-3)Gal(b1-3)GlcNAc(b1-2)Man(a1-3)[Gal(a1-3)Gal(b1-3)GlcNAc(b1-2)Man(a1-6)]Man(b1-4)GlcNAc(b1-4)GlcNAc
In short: as §1

[9] = target: Gal(a1-3)Gal(b1-4)GlcNAc(b1-6)GalNAc
In short: as §1

Gal(a1-4)Gal(b1-4)Glc = target: Gal(a1-4)Gal(b1-4)Glc
In short: as §1

[10] = target: Gal(a1-4)Gal(b1-4)GlcNAc(b1-2)Man(a1-3)[Gal(a1-4)Gal(b1-4)GlcNAc(b1-2)Man(a1-6)]Man(b1-4)GlcNAc(b1-4)GlcNAc
In short: as §1

Gal(b1-3)GalNAc = target: Gal(b1-3)GalNAc
In short: as §1

[11] = target: Gal(b1-3)GalNAc(a1-3)[Fuc(a1-2)]Gal(b1-4)Glc
In short: as §1

[12] = target: Gal(b1-3)GalNAc(a1-3)[Fuc(a1-2)]Gal(b1-4)GlcNAc
In short: as §1

[13] = target: Gal(b1-3)GalNAc(b1-4)Gal(b1-4)Glc
In short: as §1

[14] = target: Gal(b1-3)GlcNAc(b1-2)Man(a1-3)[GlcNAc(b1-4)][Gal(b1-3)GlcNAc(b1-2)Man(a1-6)]Man(b1-4)GlcNAc(b1-4)GlcNAc
In short: as §1

[15] = target: Gal(b1-3)[Fuc(a1-4)]GlcNAc(b1-2)Man(a1-3)[Gal(b1-3)[Fuc(a1-4)]GlcNAc(b1-2)Man(a1-6)]Man(b1-4)GlcNAc(b1-4)[Fuc(a1-6)]GlcNAc
In short: as §1

Gal(b1-4)GlcNAc(b1-2)Man = target: Gal(b1-4)GlcNAc(b1-2)Man
In short: as §1

[16] = target: Gal(b1-4)GlcNAc(b1-2)Man(a1-3)[Man(a1-6)]Man(b1-4)GlcNAc(b1-4)GlcNAc
In short: as §1

[17] = target: Gal(b1-4)GlcNAc(b1-2)[Gal(b1-4)GlcNAc(b1-4)]Man(a1-3)[Gal(b1-4)GlcNAc(b1-2)Man(a1-6)]Man(b1-4)GlcNAc(b1-4)GlcNAc
In short: as §1

[18] = target: Gal(b1-4)GlcNAc(b1-3)Gal(b1-4)Glc
In short: as §1

Gal6S(b1-3)GlcNAc6S = target: Gal6S(b1-3)GlcNAc6S
In short: as §1

Gal6S(b1-4)GlcNAc6S = target: Gal6S(b1-4)GlcNAc6S
In short: as §1

[19] = target: GalNAc(b1-4)GlcNAc(b1-2)Man(a1-3)[GalNAc(b1-4)GlcNAc(b1-2)Man(a1-6)]Man(b1-4)GlcNAc(b1-4)GlcNAc
In short: as §1

[20] = target: GlcNAc(a1-4)Gal(b1-3)GlcNAc
In short: as §1

[21] = target: GlcNAc(a1-4)Gal(b1-4)GlcNAc(b1-3)Gal(b1-4)[Fuc(a1-3)]GlcNAc(b1-3)Gal(b1-4)[Fuc(a1-3)]GlcNAc
In short: as §1

[22] = target: GlcNAc(b1-2)Man(a1-3)[GlcNAc(b1-4)][GlcNAc(b1-2)Man(a1-6)]Man(b1-4)GlcNAc(b1-4)GlcNAc
In short: as §1

[23] = target: GlcNAc(b1-3)Gal(b1-4)GlcNAc
In short: as §1

[24] = target: GlcNAc(b1-3)[GlcNAc(b1-4)][GlcNAc(b1-6)]GlcNAc
In short: as §1

Kdn(a2-3)Gal(b1-4)GlcNAc = target: Kdn(a2-3)Gal(b1-4)GlcNAc
In short: as §1

[25] = target: Man(a1-2)Man(a1-2)Man(a1-3)Man
In short: as §1

[26] = target: Man(a1-2)Man(a1-3)[Man(a1-6)]Man(a1-6)[Man(a1-2)Man(a1-3)]Man(b1-4)GlcNAc(b1-4)GlcNAc
In short: as §1

[27] = target: Man(a1-3)[Man(a1-6)]Man(b1-4)GlcNAc(b1-4)[Fuc(a1-6)]GlcNAc
In short: as §1

[28] = target: Neu5Ac(a2-3)Gal(b1-4)GlcNAc(b1-2)Man
In short: as §1

[29] = target: Neu5Ac(a2-3)Gal(b1-4)GlcNAc(b1-3)Gal
In short: as §1

[30] = target: Neu5Ac(a2-3)Gal(b1-4)GlcNAc(b1-3)Gal(b1-4)GlcNAc(b1-3)GalNAc
In short: as §1

[31] = target: Neu5Ac(a2-3)Gal(b1-4)GlcNAc(b1-3)Gal(b1-4)GlcNAc(b1-6)[Gal(b1-3)]GalNAc
In short: as §1

[32] = target: Neu5Ac(a2-3)Gal(b1-4)GlcNAc(b1-3)GalNAc
In short: as §1

[33] = target: Neu5Ac(a2-3)Gal(b1-4)[Fuc(a1-3)]GlcNAc(b1-3)GalNAc
In short: as §1

[34] = target: Neu5Ac(a2-3)Gal6S(b1-4)[Fuc(a1-3)]GlcNAc
In short: as §1

[35] = target: Neu5Ac(a2-6)Gal(b1-4)GlcNAc(b1-3)Gal(b1-4)GlcNAc(b1-3)Gal(b1-4)GlcNAc(b1-2)Man(a1-3)[Neu5Ac(a2-6)Gal(b1-4)GlcNAc(b1-3)Gal(b1-4)GlcNAc(b1-3)Gal(b1-4)GlcNAc(b1-2)Man(a1-6)]GalNAc
In short: as §1

[36] = target: Neu5Ac(a2-6)Gal(b1-4)GlcNAc(b1-6)[Gal(b1-3)]GalNAc
In short: as §1

[37] = target: Neu5Ac(a2-6)GalNAc(b1-4)GlcNAc
In short: as §1

[38] = target: Neu5Ac(a2-6)GlcNAc(b1-4)GlcNAc
In short: as §1

[39] = target: Neu5Ac(a2-6)GlcNAc(b1-4)GlcNAc(b1-4)GlcNAc
In short: as §1

[40] = target: Neu5Ac(a2-8)Neu5Ac(a2-3)Gal(b1-3)GalNAc(b1-4)[Neu5Ac(a2-8)Neu5Ac(a2-3)]Gal(b1-4)Glc
In short: as §1

[41] = target: Neu5Gc(a2-3)Gal(b1-4)[Fuc(a1-3)]GlcNAc
In short: as §1

B1: B1257 (Bifidobacterium sp) (protein)
chain: MKKSIRLVAAIAALAMTAGISACGSSTNGNQAKSDVTAQDVETALTDTSKNVELTVWAYSAKQMEPTVKAFEKKYPHIKINFVNTGAAGDHFTKFQNVVQAQKDIPDVVQMGANKFQQFAVSGALLNFANDSIEKAWSKLYTKTAWAQVHYAGGLYGAPQDATPLANYVRKDILDEHNLQVPESWEDIYNEGIKLHKEDSNKYMGILGSDISFFTNLYRSVGARLWKVNSVDDVELTMNSGKAKEFTEFLQKCLKDGVLEGGTVFTDEFNRSINDGRYATFINENWMGNTYKEQNPSLKGKMVVAAPPSWKGQPYQSSSVGSMMSVSAACPKEKQAAALAFINWLDSDKDAIQSWQDTNNGNFFMAASVYQDDENQRNKKETDGYYANDDVNAVYFDSMDKVNTDWEYLPFMSQVEVVFNDVIVPQMNENGDLVGAMAKAQQELKTYAKDNGFKVTTDAD
For B1, the “glycan array binding signal (z-score)” value (Fuc(a1-2)Gal) was 23.9, the “glycan array binding signal (z-score)” value [1] was 0.153 and the “glycan array binding signal (z-score)” value [2] was -0.158. For the same binder, the “glycan array binding signal (z-score)” value (Fuc(a1-2)Gal(b1-4)Glc) was 3.8, the “glycan array binding signal (z-score)” value [3] was 0.025 and the “glycan array binding signal (z-score)” value [4] was -0.086. For the same binder, the “glycan array binding signal (z-score)” value [5] was 0.166, the “glycan array binding signal (z-score)” value [6] was -0.027 and the “glycan array binding signal (z-score)” value [7] was 0.046. For the same binder, the “glycan array binding signal (z-score)” value [8] was 0.027, the “glycan array binding signal (z-score)” value [9] was -0.213 and the “glycan array binding signal (z-score)” value (Gal(a1-4)Gal(b1-4)Glc) was -0.023. For the same binder, the “glycan array binding signal (z-score)” value [10] was 0.48, the “glycan array binding signal (z-score)” value (Gal(b1-3)GalNAc) was 0.28 and the “glycan array binding signal (z-score)” value [11] was 0.314. The “glycan array binding signal (z-score)” value [12] was -0.014, the “glycan array binding signal (z-score)” value [13] was -0.085 and the “glycan array binding signal (z-score)” value [14] was 0.324. For the same binder, the “glycan array binding signal (z-score)” value [15] was 0.461, the “glycan array binding signal (z-score)” value (Gal(b1-4)GlcNAc(b1-2)Man) was -0.056 and the “glycan array binding signal (z-score)” value [16] was -0.051. The “glycan array binding signal (z-score)” value [17] was -0.081, the “glycan array binding signal (z-score)” value [18] was 0.301 and the “glycan array binding signal (z-score)” value (Gal6S(b1-3)GlcNAc6S) was -0.051. The “glycan array binding signal (z-score)” value (Gal6S(b1-4)GlcNAc6S) was -0.133, the “glycan array binding signal (z-score)” value [19] was 1.83 and the “glycan array binding signal (z-score)” value [20] was -0.103. The “glycan array binding signal (z-score)” value [21] was 0.11, the “glycan array binding signal (z-score)” value [22] was 0.002 and the “glycan array binding signal (z-score)” value [23] was -0.138. The “glycan array binding signal (z-score)” value [24] was -0.13, the “glycan array binding signal (z-score)” value (Kdn(a2-3)Gal(b1-4)GlcNAc) was -0.061 and the “glycan array binding signal (z-score)” value [25] was -0.128. The “glycan array binding signal (z-score)” value [26] was -0.161, the “glycan array binding signal (z-score)” value [27] was -0.128 and the “glycan array binding signal (z-score)” value [28] was 0.015. For the same binder, the “glycan array binding signal (z-score)” value [29] was -0.111, the “glycan array binding signal (z-score)” value [30] was -0.094 and the “glycan array binding signal (z-score)” value [31] was -0.087. The “glycan array binding signal (z-score)” value [32] was 0.727, the “glycan array binding signal (z-score)” value [33] was 0.158 and the “glycan array binding signal (z-score)” value [34] was -0.194. The “glycan array binding signal (z-score)” value [35] was 0.344, the “glycan array binding signal (z-score)” value [36] was -0.046 and the “glycan array binding signal (z-score)” value [37] was -0.178. For the same binder, the “glycan array binding signal (z-score)” value [38] was -0.027, the “glycan array binding signal (z-score)” value [39] was -0.081 and the “glycan array binding signal (z-score)” value [40] was -0.004. The “glycan array binding signal (z-score)” value [41] was -0.012.
